Laboratory results reported in PubChem BioAssay AID1159580 (chemical genetic matrix, 2015).
The campaign covered roughly 5,500 compounds. About 2,000 (36%) were called active. Another 18% or so got no clear call; they are omitted. Cut-off read from the data, not from the text of the source: active = normalized growth mostly below about 0.91 (no sharp cut-off); inconclusive = no clear call, values can overlap the other calls; inactive = mostly above about 0.92. Some of the results follow.

Assay: chemical genetic growth profiling, strain panel (AID 1159580);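 note: tested at 20 µM; growth read once vehicle control cultures reached saturation at 30 °C; 1 = growth at the plate median or of vehicle wells; lower values mean less growth of the strain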
Conditions: growth OD

Measured: normalized growth

CN[C@@H]1[C@H](O)[C@H](NC)[C@H]2O[C@@]3(O)C(=O)C[C@@H](C)O[C@H]3O[C@@H]2[C@H]1O
inactive: S. cerevisiae deletion strains, locus YJR075W, strain HOC1, hits give low values 1.01 | S. cerevisiae deletion strains, locus YKL009W, strain mrt4, hits give low values 1.02 | S. cerevisiae deletion strains, locus YKL068W, hits give low values 1.01 | S. cerevisiae deletion strains, locus YKL085W, strain MDH1 (second series), hits give low values 1.01 | S. cerevisiae deletion strains, locus YKL085W, strain MDH1, hits give low values 1.01 | S. cerevisiae deletion strains, locus YKL160W, strain elf1, hits give low values 1.01 | S. cerevisiae deletion strains, locus YKL190W, strain CNB1, hits give low values 1 | S. cerevisiae deletion strains, locus YKR001C, strain vps1, hits give low values 1.02 | S. cerevisiae deletion strains, locus YKR026C, strain gcn3, hits give low values 1.01 | S. cerevisiae deletion strains, locus YKR091W, strain srl3, hits give low values 1 | S. cerevisiae deletion strains, locus YLL001W, strain dnm1, hits give low values 1.02 | S. cerevisiae deletion strains, locus YLL026W, hits give low values 1 | S. cerevisiae deletion strains, locus YLL041C, strain sdh2, hits give low values 0.999 | S. cerevisiae deletion strains, locus YLR027C, strain aat2, hits give low values 1.01 | S. cerevisiae deletion strains, locus YLR039C, strain RIC1, hits give low values 1.05 | S. cerevisiae deletion strains, locus YLR058C, strain SHM2, hits give low values 1.01 | S. cerevisiae deletion strains, locus YLR102C, strain apc9, hits give low values 1.02 | S. cerevisiae deletion strains, locus YLR113W, strain HOG1, hits give low values 0.967 | S. cerevisiae deletion strains, locus YLR221C, strain rsa3, hits give low values 0.981 | S. cerevisiae deletion strains, locus YLR258W, strain gsy2, hits give low values 0.999 | S. cerevisiae deletion strains, locus YLR262C, strain YPT6 (second series), hits give low values 1.05 | S. cerevisiae deletion strains, locus YLR262C, strain YPT6, hits give low values 1.06 | S. cerevisiae deletion strains, locus YLR268W, strain sec22, hits give low values 1.04 | S. cerevisiae deletion strains, locus YLR320W, strain mms22, hits give low values 0.974 | S. cerevisiae deletion strains, locus YLR330W, strain CHS5, hits give low values 1.01 | S. cerevisiae deletion strains, locus YLR342W, strain FKS1 (second series), hits give low values 1 | S. cerevisiae deletion strains, locus YLR342W, strain FKS1, hits give low values 1.02 | S. cerevisiae deletion strains, locus YLR357W, strain rsc2, hits give low values 1 | S. cerevisiae deletion strains, locus YLR370C, strain arc18, hits give low values 0.995 | S. cerevisiae deletion strains, locus YLR371W, strain rom2, hits give low values 1.02 | S. cerevisiae deletion strains, locus YLR384C, strain iki3, hits give low values 1.01 | S. cerevisiae deletion strains, locus YLR418C, strain cdc73, hits give low values 1.03 | S. cerevisiae deletion strains, locus YML016C, strain PPZ1, hits give low values 1.01 | S. cerevisiae deletion strains, locus YML032C, strain rad52, hits give low values 1.04 | S. cerevisiae deletion strains, locus YML120C, strain ndi1, hits give low values 1 | S. cerevisiae deletion strains, locus YML124C, strain tub3, hits give low values 1.02 | S. cerevisiae deletion strains, locus YMR058W, strain fet3, hits give low values 1.01 | S. cerevisiae deletion strains, locus YMR078C, strain ctf18, hits give low values 1.02 | S. cerevisiae deletion strains, locus YMR125W, strain sto1, hits give low values 0.99 | S. cerevisiae deletion strains, locus YMR129W, hits give low values 0.999 | S. cerevisiae deletion strains, locus YMR205C, strain PFK2, hits give low values 1 | S. cerevisiae deletion strains, locus YMR223W, strain ubp8, hits give low values 1.01 | S. cerevisiae deletion strains, locus YMR231W, strain pep5, hits give low values 1 | S. cerevisiae deletion strains, locus YMR263W, strain SAP30, hits give low values 1.01 | S. cerevisiae deletion strains, locus YMR307W, strain GAS1, hits give low values 1.03 | S. cerevisiae deletion strains, locus YNL067W, strain RPL9B, hits give low values 1.02 | S. cerevisiae deletion strains, locus YNL071W, strain lat1, hits give low values 0.996 | S. cerevisiae deletion strains, locus YNL128W, strain TEP1, hits give low values 1.02 | S. cerevisiae deletion strains, locus YNL153C, strain GIM3, hits give low values 1 | S. cerevisiae deletion strains, locus YNL183C, strain NPR1, hits give low values 0.94 | S. cerevisiae deletion strains, locus YNL209W, strain ssb2, hits give low values 0.999 | S. cerevisiae deletion strains, locus YNL233W, strain BNI4, hits give low values 1.02 | S. cerevisiae deletion strains, locus YNL248C, strain rpa49, hits give low values 0.954 | S. cerevisiae deletion strains, locus YNL250W, strain rad50, hits give low values 1.02 | S. cerevisiae deletion strains, locus YNL271C, strain bni1, hits give low values 1.01 | S. cerevisiae deletion strains, locus YNL298W, strain CLA4, hits give low values 1.03 | S. cerevisiae deletion strains, locus YNL307C, strain MCK1, hits give low values 1.03 | S. cerevisiae deletion strains, locus YNL322C, strain KRE1 (second series), hits give low values 1 | S. cerevisiae deletion strains, locus YNL322C, strain KRE1, hits give low values 1.01 | S. cerevisiae deletion strains, locus YNR049C, strain mso1, hits give low values 1.01 | S. cerevisiae deletion strains, locus YNR052C, strain pop2, hits give low values 1.02 | S. cerevisiae deletion strains, locus YOL006C, strain TOP1, hits give low values 1.08 | S. cerevisiae deletion strains, locus YOL012C, strain htz1 0.978 | S. cerevisiae deletion strains, locus YOL147C, strain pex11, hits give low values 1.02 | S. cerevisiae deletion strains, locus YOR001W, strain rrp6, hits give low values 1.02 | S. cerevisiae deletion strains, locus YOR061W, strain CKA2, hits give low values 1.02 | S. cerevisiae deletion strains, locus YOR069W, strain VPS5, hits give low values 1.01 | S. cerevisiae deletion strains, locus YOR070C, strain gyp1, hits give low values 1 | S. cerevisiae deletion strains, locus YOR080W, strain dia2, hits give low values 1.01 | S. cerevisiae deletion strains, locus YOR083W, strain WHI5, hits give low values 0.982 | S. cerevisiae deletion strains, locus YOR106W, strain vam3, hits give low values 1.02 | S. cerevisiae deletion strains, locus YOR136W, strain idh2, hits give low values 1.02 | S. cerevisiae deletion strains, locus YOR144C, strain elg1, hits give low values 1.02 | S. cerevisiae deletion strains, locus YOR184W, strain ser1, hits give low values 1.03 | S. cerevisiae deletion strains, locus YOR231W, strain MKK1, hits give low values 0.953 | S. cerevisiae deletion strains, locus YOR265W, strain rbl2, hits give low values 1.01 | S. cerevisiae deletion strains, locus YOR270C, strain vph1, hits give low values 1.01 | S. cerevisiae deletion strains, locus YOR290C, strain snf2, hits give low values 0.978 | S. cerevisiae deletion strains, locus YOR316C, strain cot1, hits give low values 1.01 | S. cerevisiae deletion strains, locus YPL051W, strain arl3, hits give low values 1.01 | S. cerevisiae deletion strains, locus YPL055C, strain LGE1, hits give low values 1.02 | S. cerevisiae deletion strains, locus YPL078C, strain atp4, hits give low values 1.02 | S. cerevisiae deletion strains, locus YPL106C, strain sse1, hits give low values 0.991 | S. cerevisiae deletion strains, locus YPL240C, strain hsp82, hits give low values 0.995 | S. cerevisiae deletion strains, locus YPL241C, strain CIN2, hits give low values 1.01 | S. cerevisiae deletion strains, locus YPL256C, strain CLN2, hits give low values 0.962 | S. cerevisiae deletion strains, locus YPR119W, strain clb2, hits give low values 1.02 | S. cerevisiae deletion strains, locus YPR141C, strain kar3, hits give low values 1.02 | S. cerevisiae deletion strains, locus YPR163C, strain tif3, hits give low values 1.02 | S. cerevisiae deletion strains, locus YPR167C, strain met16, hits give low values 1.03 | S. cerevisiae deletion strains, strain wtn01, hits give low values 1.03 | S. cerevisiae strains, strain wild type, hits give low values 1.01
